# From PubChem BioAssay
# Where “and” joins values, the source holds several entries; their conditions need not be identical. Equal values may be shown once. Calls of active or inactive are those of the source. Unless noted, how the calls were made is not given here.
# What was measured:
# [1] = compounds altering circadian rhythm period length – cell-based, LOPAC library, luminescence reporter (AID 2774); details: circadian reporter cells, at 7 µM, actives lie on both sides;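 further: values are relative to mean of DMSO wells on each plate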
# [2] = test system: Hepatitis C virus NS3 helicase; experiment: blockers of NS3h binding to ssDNA – biochemical, fluorescence polarization, LOPAC1280 library, primary screen (AID 687035; in the data active means inhibition above about 37%); details: Purified HCV NS3 helicase, Cy5-dT15 ssDNA binding fluorescence polarization; stronger effect = higher value; concentration not given here
# [3] = compounds altering Cy5-DNA-NS3h complex signal – biochemical, LOPAC1280, artefact control for HCV NS3 helicase inhibitor project (AID 687037); details: Cy5-DNA-NS3h complex fluorescence interference counterscreen
# [4] = test system: Aerobactin synthetase IucA (Klebsiella pneumoniae); experiment: inhibition of K. pneumoniae IucA enzyme – biochemical, Tocris library, absorbance (AID 1345561); details: purified IucA enzyme assay, absorbance (OD) read-out; stronger effect = lower value;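 tested at 8 µM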;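 further: 100% = enzyme without compound and 0% = no enzyme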
# [5] = viability loss with induced miR-34 in A549 – imaging, A549 dox-inducible miR-34, nuclei and caspase counts, primary screen (AID 1347080;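 active means compounds whose cell count with miR-34 switched on is under 0.7 times the count with it off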); details: A549 miR-34 inducible, Hoechst nuclei count, 48 h
# [6] = blockers of cellular phospholipid synthesis – cell-based, LOPAC library, screen 4, primary screen (AID 1347384); details: animal cells, phospholipid biosynthesis inhibition screen; at 10 µM
# [7] = galactose survival enhancers in mitochondrial complex I cybrids – cell-based, galactose medium, ATP luminescence, primary screen (AID 1645843;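 active means z-score of at least 1.8 in each of two replicates, scored against plate mean and spread of sample wells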;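 further: positive z means more ATP and so rescue of galactose-driven cybrid death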); details: complex I mutant cybrid cells, 72 h, stronger effect = higher value
# [8] = MELAS cybrid and Rieske KO viability enhancers – cell-based, MELAS cybrids, Rieske KO mouse fibroblasts, CellTiter-Glo, primary screen (AID 1508586;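 active means mean z-score across replicates of 1.96 or higher in either the MELAS or the Rieske mutant cell line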;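 further: z relative to plate mean and SD of compound and empty wells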); details: low glucose
# [9] = test system: Aerobactin synthetase IucA (Klebsiella pneumoniae, hypervirulent); experiment: biochemical IucA inhibition screen of LOPAC library by absorbance (AID 1346212); details: IucA enzyme assay, absorbance (OD) readout; stronger effect = lower value;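 tested at 8 µM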;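 further: 100% = no compound wells and 0% = no enzyme wells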
# [10] = compounds altering viability of human ES cells (AID 493140); details: human embryonic stem cell survival screen; stronger effect = higher value;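 further: cells exposed to compounds for four days before counting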
# [11] = P. berghei load reduction in hepatocytes – cell-based, HepG2, luciferase luminescence, HepG2 viability, primary screen (AID 624349; in the data active means parasite load remaining mostly below about 12%, no sharp cut-off; inactive means mostly above about 10%;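 further: 100% = mean of DMSO negative control wells on the same plate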); details: P. berghei liver stage in HepG2, luciferase luminescence, concentration not given here; parasite load remaining: stronger effect = lower value; viability: measured here: HepG2 viability without parasites
# [12] = stronger effect = lower value, cell number ratio, induced over uninduced
# [13] = measured here: relative caspase fold change +Dox/-Dox
# [14] = measured here: total cells with miR-34 induction, stronger effect = lower value
# [15] = measured here: total cells without miR-34 induction
# [16] = MELAS cybrid survival, CellTiter-Glo 48 h, stronger effect = higher value
# [17] = Rieske KO mouse fibroblast survival, CellTiter-Glo 72 h
smiles,measurement,setting,value
Cc1o[nH]c(=O)c1CC(N)C(=O)O (stereo not given),period change,[1],-0.03 h (inactive)
same,inhibition,[2],-4% (inactive)
same,fluorescence ratio (interference),[3],0.9 (inactive)
same,remaining activity,[4],111% (inactive) and 121% (inactive)
same,fold change,[5]; [12],0.968 (inactive) and 0.976 (inactive) and 0.969 (inactive)
same,fold change,[5]; [13],1.08 and 0.707 and 0.956
same,cell count,[5]; [14],10200 and 8490 and 9480
same,cell count,[5]; [15],10500 and 8700 and 9780
same,outcome,[6],inactive
same,z-score,[7],0.295 (inactive) and -0.475 (inactive) and -0.075 (inactive)
O=C1C2CCN(CC2)C1(CO)CO,remaining activity,[4],120% (inactive)
same,fold change,[5]; stronger effect = lower value,1.16 (inactive) and 0.936 (inactive) and 0.92 (inactive)
same,fold change,[5]; [13],1.5 and 1.74 and 0.604
same,cell count,[5]; [14],4350 and 5660 and 9650
same,cell count,[5]; [15],3770 and 6050 and 10500
same,z-score,[7],-0.76 (inactive)
CCOc1cncc(/C=C/CCNC)c1,remaining activity,[4],108% (inactive)
same,fold change,[5]; [12],0.967 (inactive)
same,fold change,[5]; [13],1.27
same,cell count,[5]; [14],8770
same,cell count,[5]; [15],9060
same,z-score,[7],-0.075 (inactive)
CN1c2ccccc2C(NCCCCCCC(=O)O)c2ccc(Cl)cc2S1(=O)=O (stereo not given),remaining activity,[4],117% (inactive)
same,fold change,[5]; stronger effect = lower value,0.955 (inactive) and 0.9 (inactive)
same,fold change,[5]; [13],0.36 and 0.634
same,cell count,[5]; [14],7100 and 7840
same,cell count,[5]; [15],7430 and 8710
same,z-score,[8]; [16],-0.117 (inactive)
same,z-score,[8]; [17],0.00377
same,z-score,[7],0.255 (inactive)
CCNC(=O)[C@H]1O[C@@H](n2cnc3c(N)ncnc32)[C@H](O)[C@@H]1O,remaining activity,[4],122% (inactive)
same,remaining activity,[9],120% (inactive)
same,fold change,[5]; [12],0.978 (inactive)
same,fold change,[5]; [13],0.831
same,cell count,[5]; [14],8940
same,cell count,[5]; [15],9140
same,z-score,[7],-0.23 (inactive)
Cc1nnc2ccc(-c3cccc(C(F)(F)F)c3)nn12,remaining activity,[4],126% (inactive)
same,fold change,[5]; stronger effect = lower value,0.912 (inactive)
same,fold change,[5]; [13],0.497
same,cell count,[5]; [14],9060
same,cell count,[5]; [15],9940
same,z-score,[7],0.155 (inactive)
COc1ccc(CNC(=O)/C=C/c2ccc3[nH]cc(CCN(C)C)c3c2)cc1,period change,[1],0.1 h (inactive)
same,inhibition,[2],-1% (inactive)
same,fluorescence ratio (interference),[3],1 (inactive)
same,remaining activity,[4],97.5% (inactive)
same,remaining activity,[9],111% (inactive)
same,fold change,[5]; stronger effect = lower value,1.08 (inactive) and 0.935 (inactive)
same,fold change,[5]; [13],1.56 and 0.859
same,cell count,[5]; [14],9510 and 8680
same,cell count,[5]; [15],8780 and 9280
same,z-score,[7],-0.155 (inactive) and -0.415 (inactive)
CN(C)CCN(C)CCc1ccc(Cl)c(Cl)c1,remaining activity,[4],102% (inactive)
same,fold change,[5]; [12],0.927 (inactive)
same,fold change,[5]; [13],0.848
same,cell count,[5]; [14],8600
same,cell count,[5]; [15],9270
same,z-score,[7],-0.285 (inactive)
C[N+]1(C)CCC(OC(=O)C(c2ccccc2)c2ccccc2)CC1,period change,[1],0.03 h (inactive)
same,inhibition,[2],-2% (inactive)
same,fluorescence ratio (interference),[3],1.1 (inactive)
same,remaining activity,[4],93.9% (inactive)
same,remaining activity,[9],107% (inactive)
same,fold change,[5]; stronger effect = lower value,0.984 (inactive) and 0.955 (inactive)
same,fold change,[5]; [13],1.12 and 0.994
same,cell count,[5]; [14],9760 and 8710
same,cell count,[5]; [15],9910 and 9120
same,z-score,[7],0.275 (inactive) and 1.67 (inactive)
C[C@@]12N[C@@H](Cc3ccccc31)c1ccccc12,survival,[10],4.17 (inactive)
same,parasite load remaining,[11],76.1% (inactive)
same,viability,[11],94%
same,remaining activity,[4],98.4% (inactive)
same,fold change,[5]; stronger effect = lower value,0.9 (inactive) and 1.01 (inactive) and 0.896 (inactive)
same,fold change,[5]; [13],1.15 and 0.684 and 0.656
same,cell count,[5]; [14],9800 and 8290 and 9030
same,cell count,[5]; [15],10900 and 8240 and 10100
same,z-score,[8]; [16],-0.404 (inactive) and 0.719 (inactive)
same,z-score,[8]; [17],-0.00785 and -0.0901
same,z-score,[7],0.79 (inactive)
Cc1cc(SCc2sc(-c3ccc(C(F)(F)F)c(F)c3)nc2C)ccc1OCC(=O)O,remaining activity,[4],88.1% (inactive)
same,fold change,[5]; [12],0.896 (inactive) and 0.953 (inactive) and 0.869 (inactive)
same,fold change,[5]; [13],0.54 and 0.363 and 1.57
same,cell count,[5]; [14],5150 and 8510 and 7240
same,cell count,[5]; [15],5740 and 8930 and 8330
same,z-score,[8]; [16],-0.492 (inactive)
same,z-score,[8]; [17],-2.16
same,z-score,[7],1.59 (inactive)
O=C(O)Cc1cccnc1C(=O)O,remaining activity,[4],108% (inactive)
same,fold change,[5]; [12],0.98 (inactive)
same,fold change,[5]; [13],0.669
same,cell count,[5]; [14],8790
same,cell count,[5]; [15],8970
same,z-score,[7],0.32 (inactive)
N[C@@H](Cn1oc(=O)[nH]c1=O)C(=O)O,inhibition,[2],-2% (inactive)
same,fluorescence ratio (interference),[3],1 (inactive)
same,remaining activity,[4],106% (inactive)
same,remaining activity,[9],109% (inactive)
same,fold change,[5]; [12],0.917 (inactive)
same,fold change,[5]; [13],0.755
same,cell count,[5]; [14],8070
same,cell count,[5]; [15],8800
same,outcome,[6],inactive
same,z-score,[7],-0.215 (inactive)
CC(=O)N(C)c1cccc(-c2ccnc3c(C(=O)c4cccs4)cnn23)c1,remaining activity,[4],110% (inactive)
same,fold change,[5]; stronger effect = lower value,0.919 (inactive)
same,fold change,[5]; [13],1.18
same,cell count,[5]; [14],6530
same,cell count,[5]; [15],7110
same,z-score,[7],2.35 (active)
NC(C(=O)O)c1cc(=O)[nH]o1 (stereo not given),period change,[1],0.025 h (inactive)
same,inhibition,[2],-1% (inactive)
same,fluorescence ratio (interference),[3],0.9 (inactive)
same,remaining activity,[4],105% (inactive)
same,fold change,[5]; stronger effect = lower value,1.08 (inactive) and 0.946 (inactive)
same,fold change,[5]; [13],1.44 and 1.4
same,cell count,[5]; [14],10500 and 9700
same,cell count,[5]; [15],9770 and 10300
same,outcome,[6],inactive
same,z-score,[7],0.635 (inactive) and 0.185 (inactive)
